Assay outcomes as filed in PubChem BioAssay.
PfM18AAP inh-1: PfM18AAP inhibitors, malaria aminopeptidase, primary screen, biochemical, QFRET, recombinant enzyme | inhibition, % at 7.35 µM | 1.2% of 290,000 active | H-Glu-NHMec fluorogenic cleavage | AID 1822, 2009 | M18 aspartyl aminopeptidase (Plasmodium falciparum 3D7);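 active = inhibition above the campaign mean inhibition over all tested compounds plus 3 SD, cut at about 28% in these data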;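 also: 0% = plate median of test compound wells and 100% = 2 mM ZnCl2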
PfGluPho inh: PfG6PD enzyme inhibitors, primary screen, biochemical, fluorescence intensity, uHTS; glucose-6-phosphate dehydrogenase-6-phosphogluconolactonase (Plasmodium falciparum 3D7); PfGluPho enzyme, NADPH resazurin-diaphorase fluorescence; inhibition, % at 20 µM; 0.78% of 350,000 active;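 active = inhibition reaching at least a set limit at 20 µM in the primary screen, cut at about 59% in these data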;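 also: 0% = DMSO wells with substrate and 100% = DMSO wells lacking glucose-6-phosphate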
PRMT1 inh: PRMT1 methyltransferase inhibitors, primary screen, biochemical, fluorescence polarization; Protein arginine N-methyltransferase 1 (Homo sapiens), Q99873; recombinant PRMT1, activity-based probe fluorescence polarization; inhibition, % at 2.79 µM; 1.3% of 370,000 active; AID 652257, 2013;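 active = inhibition above about 21% made by adding two undisclosed values, limit read from the data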
UHRF1 binding: UHRF1 methylated DNA binding inhibitors, primary screen, counter-screen for MBD2 inhibitor project, biochemical, TR-FRET, human UHRF1, single concentration; AID 687016, 2013; 0.75% of 370,000 active; inhibition, % at 4.4 µM; UHRF1 binding to methylated oligo; in the data active = inhibition above about 21%;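 also: UHRF1 SRA domain binding a hemimethylated CpG hairpin DNA probe; 0% = median of test compound wells and 100% = reference inhibitor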
Target sequence (Q96T88 whole entry, looked up, the tested form may be a part): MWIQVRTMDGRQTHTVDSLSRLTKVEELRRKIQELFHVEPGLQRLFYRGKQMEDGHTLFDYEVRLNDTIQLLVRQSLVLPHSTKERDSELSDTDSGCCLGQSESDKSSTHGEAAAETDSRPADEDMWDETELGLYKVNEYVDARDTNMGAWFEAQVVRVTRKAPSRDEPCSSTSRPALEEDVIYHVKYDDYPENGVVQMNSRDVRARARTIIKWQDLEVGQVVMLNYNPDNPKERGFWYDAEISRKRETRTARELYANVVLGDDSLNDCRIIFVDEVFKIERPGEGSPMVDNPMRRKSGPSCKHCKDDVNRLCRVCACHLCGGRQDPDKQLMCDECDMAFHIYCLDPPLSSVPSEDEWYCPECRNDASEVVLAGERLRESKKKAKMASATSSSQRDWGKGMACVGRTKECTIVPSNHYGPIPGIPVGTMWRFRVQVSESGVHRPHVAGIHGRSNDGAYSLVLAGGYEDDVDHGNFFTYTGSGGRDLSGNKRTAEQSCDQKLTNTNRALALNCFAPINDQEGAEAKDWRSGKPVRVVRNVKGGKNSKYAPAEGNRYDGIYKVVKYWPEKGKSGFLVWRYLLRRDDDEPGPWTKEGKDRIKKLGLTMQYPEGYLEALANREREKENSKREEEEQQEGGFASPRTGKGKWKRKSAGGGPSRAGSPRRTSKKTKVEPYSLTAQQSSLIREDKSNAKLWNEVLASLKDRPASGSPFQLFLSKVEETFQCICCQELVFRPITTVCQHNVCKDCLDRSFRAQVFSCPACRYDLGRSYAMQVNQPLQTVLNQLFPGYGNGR
MBD2 DNA inh: inhibitors of MBD2 binding to methylated DNA, primary screen, biochemical, TR-FRET, DNA-binding domain, human; Methyl-CpG-binding domain protein 2 (Homo sapiens), Q9UBB5; MBD2 binding to methylated oligonucleotide; inhibition, % at 4.4 µM; 0.31% of 370,000 active; AID 686964, 2013; in the data active = inhibition above about 13%
PfM18AAP inh-2: PfM18AAP inhibitors, malaria aminopeptidase, confirmation, biochemical, QFRET, recombinant enzyme, triplicate; shares compounds with PfM18AAP inh-1; H-Glu-NHMec fluorogenic cleavage; inhibition, % at 7.35 µM; 28% of 2,400 active; AID 2170, 2009;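 active = mean inhibition over replicate wells above the hit cutoff set for the earlier primary screen, cut at about 29% in these data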;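 also: 0% = median of test compound wells and 100% = 2 mM ZnCl2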
CTSL1 counter: cathepsin L1 inhibitors, retest, confirmation, counter-screen for PFM18AAP inhibitor project, biochemical, QFRET, triplicate. shares compounds with PfM18AAP inh-1. purified cathepsin L1, Z-Leu-Arg-MCA fluorescence. inhibition, % at 5.96 µM. 2,400 tested, under 10 active. AID 2178, 2009;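 active = average inhibition across replicates above the hit cutoff set in the earlier primary screen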;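 also: 0% = median of test compound wells and 100% = Z-Phe-Ala-diazomethylketone 1 µM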
PfGluPho conf: PfG6PD inhibitors, hit retest, confirmation, biochemical, fluorescence intensity, single concentration; 34% of 2,400 active; recombinant PfGluPho, NADPH-diaphorase-resazurin fluorescence; inhibition, % at 20 µM; AID 504753, 2011; shares compounds with PfGluPho inh;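 active = inhibition of at least 50% at 20 µM in any single replicate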;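 also: 0% = DMSO with substrate and 100% = DMSO lacking glucose-6-phosphate substrate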
PRMT1 confirm: PRMT1 methyltransferase inhibitors, confirmation, biochemical, fluorescence polarization, triplicate | shares compounds with PRMT1 inh | recombinant His-PRMT1, activity-based probe fluorescence polarization | inhibition, % at 2.79 µM | 42% of 3,300 active;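 active = mean inhibition across replicates above the hit cutoff derived for the earlier primary screen, cut at about 22% in these data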
An asterisk follows results filed as active; / = no result shown. Shown are actives, neighbours in structure and some others; about 3.3% of the full set was active somewhere.

SMILES	PfM18AAP inh-1	PfGluPho inh	PRMT1 inh	UHRF1 binding	MBD2 DNA inh	PfM18AAP inh-2	CTSL1 counter	PRMT1 confirm	others
COc1ccc(Cn2ccc3ccc(-c4ccc5ccn(C(=O)c6ccc(C)cc6)c5c4)cc32)cc1	/	/	-1	-5	-2	/	/	/
CC(=O)c1sc2nsc(SCCN3CCCC3)c2c1N	32*	39	35*	-6	-10	-39	0	11
COC(=O)C1CN(Cc2cn(CCC3OCCO3)nn2)CCS(=O)(=O)N1Cc1ccc(C)cc1 (stereo not drawn)	/	/	1	14	6	/	/	/
O=C(O)c1ccccc1C(=O)Nc1n[nH]c(=S)s1	63*	72*	31*	2	1	9	-3	10	PfGluPho conf=34
CN(C)S(=O)(=O)c1cccc(C(=O)C2=C3SC=C(c4ccccc4)N3CC2)c1	34*	41	26*	-5	0	-13	-4	28*
C=Cc1ccc2c(c1)N(C)C(=C)S2	47*	54	81*	-2	-2	-5	5	61*
CC(C)C[C@@H]1COc2cc(N3CCSCC3)ccc2S(=O)(=O)N1C	/	/	0	0	3	/	/	/
NC(=O)/C(=C/c1ccco1)C(N)=S	42*	48	53*	5	1	-15	-1	22*
N#CC1=C(N)NC(=S)C(C(N)=O)C1c1ccccc1F (stereo not drawn)	46*	30	64*	-3	-1	30*	-3	34*
Cc1cc(C)nc(SCC(=O)c2cc3ccccc3oc2=O)n1	40*	22	25*	-4	-5	-8	2	8
COC(=O)[C@]12C[C@H](CC(=O)N3CCOCC3)C(=O)N(Cc3ccccc3)C1=C[C@H](COCc1ccccc1)O[C@@H]2C	/	/	1	-3	-4	/	/	/
Cc1c(C)c(C)c(S(=O)(=O)NCCC(=O)N2CCN(Cc3ccc(C#N)cc3)CC2)c(C)c1C	/	1	2	-3	-5	/	/	/
COC(=O)[C@]12C[C@H](CC(=O)N3CCCC3)C(=O)N(CCC3=CCCCC3)C1=C[C@H](COCc1ccccc1)O[C@@H]2C	/	/	0	-3	-5	/	/	/
O=C(Cc1ccc(Cl)cc1)N/N=C/c1ccc(O)c(O)c1	/	9	3	1	1	/	/	/
C=CCN1C[C@H](COC(=O)c2cccc(OC)c2)Oc2cccc(F)c2S1(=O)=O	/	/	0	0	2	/	/	/
CN(Cc1ccccc1)C(=O)OCc1cn(Cc2cccc(Cl)c2)nn1	/	/	2	3	10	/	/	/
NC(=O)c1cccc2c3c([nH]c12)CCCC3	2	-8	/	/	/	/	/	/
S=c1[nH]nc(C2CCCCC2)n1/N=C/c1ccncc1	15	24	1	-2	1	/	/	/
CC(C)[C@@H](NC(=O)C1CCN(C(=O)[C@@H]2CCCN2C(=O)OC(C)(C)C)CC1)C(=O)NCc1ccc(F)cc1	-3	-5	0	1	1	/	/	/
Cc1ccc2c(c1)C(CS(=O)(=O)NCc1ccc(F)cc1)NC2 (stereo not drawn)	/	/	2	-7	-7	/	/	/
COCCN(CCOC)Cc1c(O)ccc2c1O/C(=C\c1ccco1)C2=O	38*	25	31*	25*	2	-41	0	27*
